Measurements published in PubChem BioAssay AID1159580 (chemical genetic matrix, 2015).
Among all 5,500 compounds or so, about 2,000 (36%) were called active. Roughly 18% stayed inconclusive and do not appear here. Rule as the data show it: active = normalized growth mostly below about 0.91 (no sharp cut-off); inconclusive = no clear call, values can overlap the other calls; inactive = mostly above about 0.92. This is one part of the list.

Experiment: chemical genetic growth profiling, strain panel (AID 1159580);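 also: tested at 20 µM; growth read once vehicle control cultures reached saturation at 30 °C; 1 = growth at the plate median or of vehicle wells; lower values mean less growth of the strain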
Conditions: growth OD

Measured: normalized growth

CN(C)[C@@H]1C(=O)C(C(N)=O)=C(O)[C@@]2(O)C(=O)C3=C(O)c4c(O)cccc4[C@@](C)(O)[C@H]3[C@H](O)[C@@H]12
inactive: S. cerevisiae deletion strains, locus YJR075W, strain HOC1, active compounds read low 1.01 | S. cerevisiae deletion strains, locus YKL009W, strain mrt4, active compounds read low 0.996 | S. cerevisiae deletion strains, locus YKL068W, active compounds read low 0.997 | S. cerevisiae deletion strains, locus YKL085W, strain MDH1 (second series), active compounds read low 0.999 | S. cerevisiae deletion strains, locus YKL085W, strain MDH1, active compounds read low 0.999 | S. cerevisiae deletion strains, locus YKL160W, strain elf1, active compounds read low 1.02 | S. cerevisiae deletion strains, locus YKL190W, strain CNB1, active compounds read low 1.01 | S. cerevisiae deletion strains, locus YKR001C, strain vps1, active compounds read low 0.989 | S. cerevisiae deletion strains, locus YKR026C, strain gcn3, active compounds read low 1.01 | S. cerevisiae deletion strains, locus YKR091W, strain srl3, active compounds read low 1.02 | S. cerevisiae deletion strains, locus YLL001W, strain dnm1, active compounds read low 1.02 | S. cerevisiae deletion strains, locus YLL026W, active compounds read low 1.03 | S. cerevisiae deletion strains, locus YLL041C, strain sdh2, active compounds read low 1.02 | S. cerevisiae deletion strains, locus YLR027C, strain aat2, active compounds read low 1.01 | S. cerevisiae deletion strains, locus YLR039C, strain RIC1, active compounds read low 1.03 | S. cerevisiae deletion strains, locus YLR058C, strain SHM2, active compounds read low 1 | S. cerevisiae deletion strains, locus YLR102C, strain apc9, active compounds read low 0.995 | S. cerevisiae deletion strains, locus YLR113W, strain HOG1, active compounds read low 0.995 | S. cerevisiae deletion strains, locus YLR221C, strain rsa3, active compounds read low 1.01 | S. cerevisiae deletion strains, locus YLR258W, strain gsy2, active compounds read low 1.01 | S. cerevisiae deletion strains, locus YLR262C, strain YPT6 (second series), active compounds read low 0.997 | S. cerevisiae deletion strains, locus YLR262C, strain YPT6, active compounds read low 1.02 | S. cerevisiae deletion strains, locus YLR268W, strain sec22, active compounds read low 0.975 | S. cerevisiae deletion strains, locus YLR320W, strain mms22, active compounds read low 1.01 | S. cerevisiae deletion strains, locus YLR330W, strain CHS5, active compounds read low 1.01 | S. cerevisiae deletion strains, locus YLR342W, strain FKS1 (second series), active compounds read low 0.976 | S. cerevisiae deletion strains, locus YLR342W, strain FKS1, active compounds read low 1 | S. cerevisiae deletion strains, locus YLR357W, strain rsc2, active compounds read low 1 | S. cerevisiae deletion strains, locus YLR370C, strain arc18, active compounds read low 1.02 | S. cerevisiae deletion strains, locus YLR371W, strain rom2, active compounds read low 1 | S. cerevisiae deletion strains, locus YLR384C, strain iki3, active compounds read low 1.02 | S. cerevisiae deletion strains, locus YLR418C, strain cdc73, active compounds read low 0.986 | S. cerevisiae deletion strains, locus YML016C, strain PPZ1, active compounds read low 0.994 | S. cerevisiae deletion strains, locus YML032C, strain rad52, active compounds read low 0.98 | S. cerevisiae deletion strains, locus YML120C, strain ndi1, active compounds read low 1.01 | S. cerevisiae deletion strains, locus YML124C, strain tub3, active compounds read low 1 | S. cerevisiae deletion strains, locus YMR058W, strain fet3, active compounds read low 0.977 | S. cerevisiae deletion strains, locus YMR078C, strain ctf18, active compounds read low 1 | S. cerevisiae deletion strains, locus YMR125W, strain sto1, active compounds read low 1.01 | S. cerevisiae deletion strains, locus YMR129W, active compounds read low 1.01 | S. cerevisiae deletion strains, locus YMR205C, strain PFK2, active compounds read low 1.04 | S. cerevisiae deletion strains, locus YMR223W, strain ubp8, active compounds read low 0.988 | S. cerevisiae deletion strains, locus YMR231W, strain pep5, active compounds read low 1.02 | S. cerevisiae deletion strains, locus YMR307W, strain GAS1, active compounds read low 0.994 | S. cerevisiae deletion strains, locus YNL067W, strain RPL9B, active compounds read low 1.01 | S. cerevisiae deletion strains, locus YNL071W, strain lat1, active compounds read low 1.02 | S. cerevisiae deletion strains, locus YNL128W, strain TEP1, active compounds read low 1.01 | S. cerevisiae deletion strains, locus YNL153C, strain GIM3, active compounds read low 0.998 | S. cerevisiae deletion strains, locus YNL183C, strain NPR1, active compounds read low 0.95 | S. cerevisiae deletion strains, locus YNL209W, strain ssb2, active compounds read low 1.01 | S. cerevisiae deletion strains, locus YNL233W, strain BNI4, active compounds read low 1 | S. cerevisiae deletion strains, locus YNL248C, strain rpa49, active compounds read low 0.966 | S. cerevisiae deletion strains, locus YNL250W, strain rad50, active compounds read low 0.994 | S. cerevisiae deletion strains, locus YNL271C, strain bni1, active compounds read low 0.984 | S. cerevisiae deletion strains, locus YNL298W, strain CLA4, active compounds read low 0.968 | S. cerevisiae deletion strains, locus YNL307C, strain MCK1, active compounds read low 1.01 | S. cerevisiae deletion strains, locus YNL322C, strain KRE1 (second series), active compounds read low 1.01 | S. cerevisiae deletion strains, locus YNL322C, strain KRE1, active compounds read low 1 | S. cerevisiae deletion strains, locus YNR049C, strain mso1, active compounds read low 1.02 | S. cerevisiae deletion strains, locus YNR052C, strain pop2, active compounds read low 0.995 | S. cerevisiae deletion strains, locus YOL006C, strain TOP1, active compounds read low 1.03 | S. cerevisiae deletion strains, locus YOL012C, strain htz1 0.944 | S. cerevisiae deletion strains, locus YOL147C, strain pex11, active compounds read low 0.991 | S. cerevisiae deletion strains, locus YOR001W, strain rrp6, active compounds read low 1.04 | S. cerevisiae deletion strains, locus YOR061W, strain CKA2, active compounds read low 1 | S. cerevisiae deletion strains, locus YOR069W, strain VPS5, active compounds read low 1.01 | S. cerevisiae deletion strains, locus YOR070C, strain gyp1, active compounds read low 1.01 | S. cerevisiae deletion strains, locus YOR080W, strain dia2, active compounds read low 1.01 | S. cerevisiae deletion strains, locus YOR083W, strain WHI5, active compounds read low 1.02 | S. cerevisiae deletion strains, locus YOR106W, strain vam3, active compounds read low 1.02 | S. cerevisiae deletion strains, locus YOR136W, strain idh2, active compounds read low 1.01 | S. cerevisiae deletion strains, locus YOR144C, strain elg1, active compounds read low 0.996 | S. cerevisiae deletion strains, locus YOR184W, strain ser1, active compounds read low 1 | S. cerevisiae deletion strains, locus YOR231W, strain MKK1, active compounds read low 0.99 | S. cerevisiae deletion strains, locus YOR265W, strain rbl2, active compounds read low 1.02 | S. cerevisiae deletion strains, locus YOR270C, strain vph1, active compounds read low 1.04 | S. cerevisiae deletion strains, locus YOR290C, strain snf2, active compounds read low 1 | S. cerevisiae deletion strains, locus YOR316C, strain cot1, active compounds read low 1.01 | S. cerevisiae deletion strains, locus YPL051W, strain arl3, active compounds read low 0.995 | S. cerevisiae deletion strains, locus YPL055C, strain LGE1, active compounds read low 1.02 | S. cerevisiae deletion strains, locus YPL078C, strain atp4, active compounds read low 1.03 | S. cerevisiae deletion strains, locus YPL106C, strain sse1, active compounds read low 1.02 | S. cerevisiae deletion strains, locus YPL240C, strain hsp82, active compounds read low 1.03 | S. cerevisiae deletion strains, locus YPL241C, strain CIN2, active compounds read low 1 | S. cerevisiae deletion strains, locus YPL256C, strain CLN2, active compounds read low 0.991 | S. cerevisiae deletion strains, locus YPR119W, strain clb2, active compounds read low 1 | S. cerevisiae deletion strains, locus YPR141C, strain kar3, active compounds read low 0.995 | S. cerevisiae deletion strains, locus YPR163C, strain tif3, active compounds read low 1 | S. cerevisiae deletion strains, locus YPR167C, strain met16, active compounds read low 1 | S. cerevisiae deletion strains, strain wtn01, active compounds read low 0.985 | S. cerevisiae strains, strain wild type, active compounds read low 1
